Source: PubChem BioAssay (NCATS)
Records with an inconclusive call do not appear. Active and inactive are the calls of the source. Unless noted, calls come from the whole dose curve; as a rule, active = well fitted curve in either direction with a large enough effect (not every such curve was filed as active); inconclusive = small, poorly fitted or top-dose-only effect, or another doubt; inactive = flat fitted curve, though single readings scatter.

Assays:
[1] = molecular target: Lysosomal acid glucosylceramidase (Homo sapiens) (UniProt P04062); test: Glucocerebrosidase-p2 (AID 348; in the data active = potency below about 10 µM; note: potency is the fitted concentration of half-maximal effect); conditions: purified GBA, blue fluorogenic substrate, 40 min
In short: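 Normal human glucocerebrosidase (0.2 nM) with blue fluorogenic substrate (80 uM final) in citrate/phosphate pH 5.9 with 10mM sodium taurocholate, 0.01% tween-20; 40 min RT, NaOH/glycine stop; fluorescence Ex 365/Em 440; AC50 from a titration from 0.6 nM upwards.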

[2] = AP1 Signaling Pathway (AID 357); conditions: ME-180 AP-1-bla reporter, EGF-induced, beta-lactamase ratio, 5 h; at 7.69 µM (top of the series) unless noted; note: % is set by controls: 0 for no effect and ±100 for the full control effect
In short: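 ME-180 cells with beta-lactamase reporter under AP-1 response element, stimulated with EC50 EGF; compounds tested in titration series, 5 h at 37 °C. CCF4 substrate added 2.5 h at room temperature; 460/530 nm emission ratio gave %activity and AC50.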

[3] = NFAT Signaling Pathway (AID 444); conditions: Jurkat NFAT-bla M1, carbachol, beta-lactamase ratio, 5 h; at 7.69 µM (top of the series) unless noted;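 note: carbachol stimulus at about its EC50 of 1 µM final; % is set by controls: 0 for no effect and ±100 for the full control effect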
In short: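 Jurkat cells with NFAT-driven β-lactamase reporter and co-expressed M1 receptor, stimulated with carbachol (final 1 uM, ~EC50), compound titration, 5 h at 37 °C. CCF4 loaded 1 h at RT; 460/530 nm ratio gave %activity and AC50.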

[4] = Stat Signaling Pathway (AID 446); conditions: ME-180 SIE beta-lactamase reporter, IL-6 stimulated, 5 h; at 7.69 µM (top of the series) unless noted;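 note: ME-180 cervical cancer cells given 40 pM IL-6 alongside compound; SIE-controlled beta-lactamase reporter measured as 460/530 nm FRET emission ratio; % is set by controls: 0 for no effect and ±100 for the full control effect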
In short: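 Compound effects on IL-6-induced STAT reporter activity were measured in ME-180 cells. After overnight culture, cells were co-treated with 40 pM IL-6 for 5 hrs before beta-lactamase substrate loading at room temperature.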

[5] = molecular target: Glucocorticoid receptor (Homo sapiens) (UniProt P04150); test: GR-GFP Redistribution (AID 450;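 active = compounds whose dose series gives a full or clear partial fitted curve of increased nuclear translocation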; note: potency is the fitted concentration of half-maximal effect); conditions: U2OS GR-GFP nuclear translocation, laser cytometry, 2 h
[6] = molecular target: Glucocorticoid receptor (Homo sapiens) (UniProt P04150); test: GR-EFC Redistribution (AID 451; calls by dose curve; note: potency is the fitted concentration of half-maximal effect); conditions: CHO-K1 GR-EFC translocation, beta-gal luminescence, 2 h
In short: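 CHO-K1 cells expressing nuclear EA and GR-ED fragments of b-gal; compounds titrated up to 46 uM final, 2 h at 37 C. GR nuclear translocation read as complemented b-gal luminescence after 1 h RT detection.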

[7] = molecular target: 3',5'-cyclic-AMP phosphodiesterase 4B (Homo sapiens) (UniProt Q07343); test: qHTS Assay for Inhibitors of PDE-IV (AID 607; active = well fitted activation curve with a large enough effect in the main read-out, with a control signal flat, not every such curve was filed as active; note: % of control where 0% means no effect); conditions: HEK293 ACTOne CNG channel cells, membrane potential fluorescence; series mostly up to 22.9 µM
In short: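 ACTOne HEK293 cells carry a modified cAMP-gated CNG channel and express endogenous PDE4; plated 1000 cells/well, compounds up to 22.9 uM final. Membrane-potential dye fluorescence (ex 535/em 590) was read; parental cells received 10 uM forskolin + 100 uM RO 20-1724.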

[8] = molecular target: Cytochrome P450 2C9 (Homo sapiens) (UniProt P11712); test: qHTS Assay for Inhibitors and Substrates of Cytochrome P450 2C9 (AID 883; active = well fitted curve in the direction sought with a large enough effect; an effect the other way counts as inactive or inconclusive; note: % is set by controls: 0 for no effect and ±100 for the full control effect; nearly all actives have a fitted effect of over 60% in size); conditions: recombinant CYP2C9, luciferin-H luminescence, 60 min; series mostly up to 11.4 µM
In short: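 10nM CYP2C9 + 100uM Luciferin-H (=KM), 25mM KPO4; cpd 10 min 37C; NADPH regen, 60 min 37C; stop/detect with P450 Glo-Buffer 20 min; luminescence. Norm. to 57uM sulphaphenazole as full inhibition.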

[9] = molecular target: Mitogen-activated protein kinase 10 (Mus musculus) (UniProt Q61831); test: JNK3 AlphaScreen Assay (AID 530); conditions: JNK3 lysate, c-Jun phosphorylation; series mostly up to 11.4 µM;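 note: kinase came from lysate of stimulated human HepG2 cells; signal reports phosphorylation of biotinylated GST-cJun 1-79 at Ser73 with 10 µM ATP; % is set by controls: 0 for no effect and ±100 for the full control effect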
In short: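 HepG2 lysate (IL-1b/TNFa pre-activated) + biotin-GST-cJun 1-79 + anti-pSer73 cJun; cpd titration, 15 min RT; ATP 10 uM start; Tris pH 7.6, MgCl2, DTT, vanadate; beads in EDTA buffer; AlphaScreen.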

[10] = qHTS Assay for Identification of Small Molecule Agonists for Hypoxia Response Element Signaling Pathway (AID 914; active = well fitted activation curve with a large enough effect in the signal ratio, with a control signal flat, not every such curve was filed as active; the % refers to the signal ratio; note: % of control where 0% means no effect); conditions: ME-180 (cervical carcinoma) HRE-bla reporter, beta-lactamase ratio, CoCl2, 17 h; activation: active compounds read high
In short: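 AC50 values come from titration-series %Activity, taken as the 460/530nm ratio of CCF4 fluorescence (excitation 405nm). CellSensor HRE-bla ME-180 cells were treated 17 hours at 37 C with compound plus an EC50 level of CoCl2.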

[11] = Confirmation and Secondary Assay for Modulators of Hemoglobin Beta Chain Splicing at IVS2 654 locus (AID 910; active = well fitted curve in the direction sought with a large enough effect; an effect the other way counts as inactive or inconclusive;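 note: HeLa cells stably carrying EGFP split by mutant beta-globin IVS2-654 intron; % of control where 0% means no effect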); conditions: HeLa EGFP-654 splicing reporter, GFP fluorescence, 48 h; series mostly up to 38.3 µM
In short: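 HeLa cells stably expressing EGFP interrupted by β-globin IVS2-654 intron, seeded overnight in Opti-MEM/2% FCS, then treated 2 days at 37 °C. Restored splicing read as total peak GFP intensity per well by laser scanning cytometry (488 nm excitation, 500–520 nm emission); 500 nM antisense PNA as control.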

Lysosomal acid glucosylceramidase (Homo sapiens), sequence (P04062 whole entry, looked up): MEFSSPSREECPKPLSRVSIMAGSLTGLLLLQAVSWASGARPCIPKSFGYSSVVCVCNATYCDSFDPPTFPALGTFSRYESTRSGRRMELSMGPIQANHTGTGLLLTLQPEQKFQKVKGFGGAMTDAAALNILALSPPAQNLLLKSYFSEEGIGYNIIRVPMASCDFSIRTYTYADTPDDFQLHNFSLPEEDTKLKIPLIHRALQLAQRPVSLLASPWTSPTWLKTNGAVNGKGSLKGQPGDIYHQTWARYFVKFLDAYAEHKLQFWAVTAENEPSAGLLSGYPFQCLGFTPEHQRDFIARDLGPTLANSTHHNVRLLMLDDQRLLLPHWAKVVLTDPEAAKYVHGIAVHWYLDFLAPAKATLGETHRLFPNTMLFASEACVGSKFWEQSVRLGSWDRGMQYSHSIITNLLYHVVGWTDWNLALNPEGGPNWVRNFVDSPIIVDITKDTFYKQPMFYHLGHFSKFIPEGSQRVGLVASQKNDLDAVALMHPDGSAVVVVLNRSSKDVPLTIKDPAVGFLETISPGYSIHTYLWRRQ
Glucocorticoid receptor (Homo sapiens), sequence (P04150 whole entry, looked up, the tested form may be a part): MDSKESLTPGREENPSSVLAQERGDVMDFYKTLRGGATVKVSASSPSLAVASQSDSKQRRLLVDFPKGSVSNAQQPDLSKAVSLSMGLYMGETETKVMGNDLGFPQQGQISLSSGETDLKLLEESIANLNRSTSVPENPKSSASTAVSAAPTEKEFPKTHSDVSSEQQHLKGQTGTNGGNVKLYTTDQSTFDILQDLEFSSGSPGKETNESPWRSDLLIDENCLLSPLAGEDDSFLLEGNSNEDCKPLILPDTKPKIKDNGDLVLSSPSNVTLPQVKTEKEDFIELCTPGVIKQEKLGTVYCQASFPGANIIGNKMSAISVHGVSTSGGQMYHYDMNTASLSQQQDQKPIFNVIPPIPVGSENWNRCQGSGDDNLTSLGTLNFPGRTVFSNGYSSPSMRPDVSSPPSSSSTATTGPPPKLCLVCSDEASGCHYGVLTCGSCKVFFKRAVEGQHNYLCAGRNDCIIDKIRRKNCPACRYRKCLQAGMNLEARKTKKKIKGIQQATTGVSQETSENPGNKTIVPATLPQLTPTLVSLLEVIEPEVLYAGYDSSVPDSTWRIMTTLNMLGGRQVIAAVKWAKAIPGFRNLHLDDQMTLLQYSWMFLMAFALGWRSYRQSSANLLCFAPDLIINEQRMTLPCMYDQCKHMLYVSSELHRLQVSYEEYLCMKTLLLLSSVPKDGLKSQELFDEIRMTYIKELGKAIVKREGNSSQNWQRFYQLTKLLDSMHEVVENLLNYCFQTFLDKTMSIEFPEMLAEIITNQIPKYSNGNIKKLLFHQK
3',5'-cyclic-AMP phosphodiesterase 4B (Homo sapiens), sequence (Q07343 whole entry, looked up): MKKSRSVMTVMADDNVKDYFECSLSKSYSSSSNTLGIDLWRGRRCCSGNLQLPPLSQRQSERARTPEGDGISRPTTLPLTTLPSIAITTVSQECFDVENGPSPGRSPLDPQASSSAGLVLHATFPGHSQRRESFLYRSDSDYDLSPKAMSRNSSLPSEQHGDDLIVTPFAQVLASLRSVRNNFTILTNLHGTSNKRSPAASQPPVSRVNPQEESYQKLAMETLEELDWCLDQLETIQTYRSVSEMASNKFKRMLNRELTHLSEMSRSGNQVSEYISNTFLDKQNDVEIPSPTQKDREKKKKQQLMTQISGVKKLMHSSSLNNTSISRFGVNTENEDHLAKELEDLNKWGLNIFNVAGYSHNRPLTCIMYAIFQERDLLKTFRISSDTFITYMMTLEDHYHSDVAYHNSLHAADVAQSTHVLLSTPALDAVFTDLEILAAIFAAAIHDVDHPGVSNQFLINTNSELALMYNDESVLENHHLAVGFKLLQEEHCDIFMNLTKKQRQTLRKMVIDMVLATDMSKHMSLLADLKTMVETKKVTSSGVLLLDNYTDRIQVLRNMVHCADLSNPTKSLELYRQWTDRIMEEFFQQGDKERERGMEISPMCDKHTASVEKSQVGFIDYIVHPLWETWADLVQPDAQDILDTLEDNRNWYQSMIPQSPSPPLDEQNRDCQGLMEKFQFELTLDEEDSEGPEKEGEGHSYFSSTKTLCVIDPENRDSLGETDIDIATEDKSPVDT
Cytochrome P450 2C9 (Homo sapiens), sequence (P11712 whole entry, looked up): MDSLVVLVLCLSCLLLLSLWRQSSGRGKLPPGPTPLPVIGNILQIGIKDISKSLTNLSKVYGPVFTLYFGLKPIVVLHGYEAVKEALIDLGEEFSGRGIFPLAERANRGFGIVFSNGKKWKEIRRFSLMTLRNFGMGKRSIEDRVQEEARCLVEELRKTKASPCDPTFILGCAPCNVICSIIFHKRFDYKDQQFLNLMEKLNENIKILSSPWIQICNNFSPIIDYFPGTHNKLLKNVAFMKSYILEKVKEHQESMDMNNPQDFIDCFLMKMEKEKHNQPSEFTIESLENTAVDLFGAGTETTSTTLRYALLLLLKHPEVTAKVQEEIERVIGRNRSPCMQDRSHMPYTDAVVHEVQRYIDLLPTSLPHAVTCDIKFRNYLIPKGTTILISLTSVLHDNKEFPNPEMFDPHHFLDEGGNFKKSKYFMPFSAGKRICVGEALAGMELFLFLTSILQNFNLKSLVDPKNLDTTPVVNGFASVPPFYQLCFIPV

CC(C)(CCc1nc2ccccc2[nH]1)C(=O)O
inactive: Potency [1] > 11.4 µM | activity change, negative = inhibition [2] -7.34% | activity change, negative = inhibition [3] 6.77% | activity, negative = inhibition [4] 1.19% | Potency [5] > 46 µM | Potency [6] > 9.22 µM | Potency [7] | Potency [8]

O=C(O)[C@@H](Br)[C@@H](Br)c1ccccc1[N+](=O)[O-]
inactive: Potency [1] > 11.4 µM | activity change, negative = inhibition [2] 3.89% | activity change, negative = inhibition [3] 10.2% | activity, negative = inhibition [4] -0.793% | Potency [5] > 46 µM | Potency [6] > 9.22 µM | Potency [9] | activation [10] 6.66%

O=S(=O)(O)c1ccc(N=Nc2ccc3c(S(=O)(=O)O)cccc3c2O)c2ccccc12
inactive: Potency [1] > 11.4 µM | activity change, negative = inhibition [2] 1.08% | activity change, negative = inhibition [3] 9.05% | activity, negative = inhibition [4] -4.32% | Potency [5] > 46 µM | Potency [6] > 9.22 µM | Potency [7]

O=S(=O)(O)c1ccc2c(N=Nc3c(O)ccc4ccccc34)cccc2c1
inactive: Potency [1] > 11.4 µM | activity change, negative = inhibition [2] -13.3% | activity change, negative = inhibition [3] -11.8% | activity, negative = inhibition [4] -5.48% | Potency [5] > 46 µM | Potency [6] > 9.22 µM | Potency [7]

c1ccc2nc(CC[C@@H]3CCCCN3)ccc2c1
inactive: Potency [1] > 11.4 µM | activity change, negative = inhibition [2] 7.07% | activity change, negative = inhibition [3] -3.97% | activity, negative = inhibition [4] -5.39% | Potency [5] > 46 µM | Potency [6] > 9.22 µM | Potency [9] | Potency [7] | activation [10] -14.2%

Nc1ccc(-c2ccc(Nc3cc(S(=O)(=O)O)c(N)c4c3C(=O)c3ccccc3C4=O)cc2)c(S(=O)(=O)O)c1
inactive: Potency [1] > 11.4 µM | activity change, negative = inhibition [2] 3.81% | activity change, negative = inhibition [3] -2.33% | activity, negative = inhibition [4] -2.95% | Potency [5] > 46 µM | Potency [6] > 9.22 µM | Potency [9] | Potency [7] | activation [10] -7.34%

O=C(O)c1ccc2c(c1C(=O)O)C(=O)OC2(c1ccc(O)cc1)c1ccc(O)cc1
inactive: Potency [1] > 11.4 µM | activity change, negative = inhibition [2] 2.33% | activity change, negative = inhibition [3] 0.0722% | activity, negative = inhibition [4] 1.84% | Potency [5] > 46 µM | Potency [6] > 9.22 µM | Potency [9] | Potency [7] | activation [10] 9.96%

Cc1cccc(CNc2nc(-c3ccc(C(=O)N(C)C)cc3)nc3ccccc23)c1
inactive: Potency [1] > 11.4 µM | activity change, negative = inhibition [2] -29.6% | activity change, negative = inhibition [3] 25.2% | activity, negative = inhibition [4] -18.6% | Potency [5] > 46 µM | Potency [6] > 46 µM | Potency [9] | outcome [11]

COCCn1c(=O)c(-c2ccc(OC)cc2)nc2cnc(Oc3ccccc3)nc21
inactive: Potency [1] > 11.4 µM | activity change, negative = inhibition [2] -9.38% | activity change, negative = inhibition [3] 12.7% | activity, negative = inhibition [4] 16.5% | Potency [5] > 9.22 µM | Potency [6] > 46 µM | Potency [7]

O=c1[nH][nH]c(=S)c(=O)[nH]1
inactive: Potency [1] > 11.4 µM | activity change, negative = inhibition [2] -2.98% | activity change, negative = inhibition [3] 12.7% | activity, negative = inhibition [4] 3.19% | Potency [5] > 46 µM | Potency [6] > 9.22 µM | Potency [9] | Potency [7] | activation [10] 5.24%

O=C1c2ccccc2C(=O)c2c(Nc3cc4c5c(ccc6c7ccc8c9c(cc(Nc%10cccc%11c%10C(=O)c%10ccccc%10C%11=O)c(c3c56)c97)-c3ccccc3C8=O)C(=O)c3ccccc3-4)cccc21
inactive: Potency [1] > 11.4 µM | activity change, negative = inhibition [2] 11.6% | activity change, negative = inhibition [3] 22.7% | activity, negative = inhibition [4] 11.5% | Potency [5] > 46 µM | Potency [6] > 9.22 µM | Potency [7]

O=C(O)C[C@H](Sc1ccccc1)c1ccccc1
inactive: Potency [1] > 11.4 µM | activity change, negative = inhibition [2] 7.59% | activity change, negative = inhibition [3] 8.06% | activity, negative = inhibition [4] -24.9% | Potency [5] > 46 µM | Potency [6] > 9.22 µM | Potency [9] | Potency [7] | activation [10] -1.84%

O=[N+]([O-])c1cccc(/C=N\NC2=CS(=O)(=O)C=C2)c1
inactive: Potency [1] > 11.4 µM | activity change, negative = inhibition [2] 4.95% | activity change, negative = inhibition [3] 14.6% | activity, negative = inhibition [4] 5.97% | Potency [5] > 46 µM | Potency [6] > 9.22 µM | Potency [9] | Potency [7] | activation [10] 1.06%

O=S(=O)(O)c1cc(O)c2c(O)c(N=Nc3cccc4ccccc34)c(S(=O)(=O)O)cc2c1
inactive: Potency [1] > 11.4 µM | activity change, negative = inhibition [2] -2.93% | activity change, negative = inhibition [3] -6.39% | activity, negative = inhibition [4] 4.42% | Potency [5] > 46 µM | Potency [6] > 9.22 µM | Potency [7] | activation [10] -26.6%
